Compounds with a hit are over-represented: about 2.2% of the library has one in this group of screens.
MEX-5 binding – C. elegans MEX-5 TCR-2 RNA binding activity; MEX-5/FITC-TCR2 RNA binding, fluorescence polarization; active compounds read low; activity score (negative = inhibition of binding), % at 10 µM; hit rate 0.38% among 300,000;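 active = inhibition past about -25% in most replicates, and total fluorescence under double the plate's negative control median, limit read from the data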;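 also: 0% = DMSO and -100% = 5 µM competing unlabeled TCR2 RNA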
m5-HT2A agonist – mouse HTR2A agonism via beta-arrestin recruitment; hit rate 0.66% among 360,000; activation, % at 7.6 µM; CHO-K1 mHTR2A beta-arrestin complementation, luminescence; percent of 30 µM serotonin response; P35363;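 active = activation above a run cutoff, the mean activation of all tested compounds plus 3 SD, cut at about 14% in these data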;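 also: 0% = plate median of compound wells and 100% = 30 µM serotonin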
JMJD2C inh – inhibitors of human GASC-1 (JMJD2C) demethylase; GST-JMJD2C(1-420) H3K9me3 demethylation, DELFIA europium; inhibition, % at 2.35 µM; hit rate 0.069% among 330,000;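 active = more than half of a compound's replicate wells show inhibition beyond 50%, single wells judged on their own value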;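 also: signal counts dimethyl H3K9 product captured on neutravidin plate; 0% = median of DMSO wells and 100% = 0.3 times that DMSO median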
Target sequence (Q9H3R0 1-420 limits assumed): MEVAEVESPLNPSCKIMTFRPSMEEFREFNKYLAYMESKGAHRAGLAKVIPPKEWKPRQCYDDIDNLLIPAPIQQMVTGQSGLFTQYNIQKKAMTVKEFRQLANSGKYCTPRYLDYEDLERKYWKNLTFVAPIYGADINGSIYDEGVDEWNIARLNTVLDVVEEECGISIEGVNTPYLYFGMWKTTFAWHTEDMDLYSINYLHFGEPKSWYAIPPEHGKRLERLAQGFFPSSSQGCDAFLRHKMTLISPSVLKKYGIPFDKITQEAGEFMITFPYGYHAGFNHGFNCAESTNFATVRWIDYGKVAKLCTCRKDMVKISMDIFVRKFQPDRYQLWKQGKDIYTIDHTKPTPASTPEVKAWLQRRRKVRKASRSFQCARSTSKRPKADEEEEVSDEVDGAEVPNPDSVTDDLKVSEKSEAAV
Granule exo inh – blocks lytic granule exocytosis; TALL-104 LAMP-1 surface exposure, flow cytometry; cells stimulated with thapsigargin and PMA; inhibition, % at 10 µM; hit rate 0.66% among 360,000; AID 651702;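 active = inhibition above about 55%, limit read from the data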
VLA-4 inh – inhibition in a human VLA-4 binding assay. VLA-4 expressing cells, ligand binding flow cytometry. inhibition, % (about 7 µM as worked out from the volumes in the protocol). hit rate 0.2% among 330,000. AID 2557; in the data active = inhibition above about 50%
V-ATPase pH – yeast V-ATPase proton transport regulation by pHLuorin; S. cerevisiae, pHLuorin cytosolic pH fluorescence; response, % at 10 µM; hit rate 0.37% among 350,000; AID 504577; in the data active = response mostly above about 7.3%, no sharp cut-off; inactive = mostly below about 5.4%; also: actives read high
MOR ag counter – OPRM1 agonism in mouse HTR2A counterscreen. AID 624380. activation, % at 9.3 µM. shares compounds with m5-HT2A agonist. hit rate 5.3% among 2,300. U2OS OPRM1 beta-arrestin PathHunter, luminescence; DMSO 0%, DAMGO 9.3 µM 100%;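 active = mean activation above the mean of DMSO-only wells plus 3 SD, cut at about 0.5% in these data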
m5-HT2A ag conf – confirmation of mouse HTR2A serotonin receptor agonists; AID 624381; activation, % at 7.6 µM; shares compounds with m5-HT2A agonist; hit rate 19% among 2,300; CHO-K1 PathHunter beta-arrestin recruitment, luminescence; DMSO 0%, 30 µM serotonin 100%;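 active = mean activation across triplicates above the hit threshold derived in the original primary screen, cut at about 15% in these data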
* hit, by the source's call; · = not tested or not shown; ! = a repeat was not active.

SMILES | MEX-5 binding | m5-HT2A agonist | JMJD2C inh | Granule exo inh | VLA-4 inh | V-ATPase pH | MOR ag counter | m5-HT2A ag conf
CCOc1ccc(/C=C\c2nc(O)c([N+](=O)[O-])c(=O)[nH]2)cc1OCC | 1.7 | 14.6* | -17.1 | 0.4 | 1.6 | 3.8 | -0.6 | -2.6
CC(C)C[C@H]1CN=C(N(C)C)N1CC(C)C | · | 24.1* | -2.4 | 0.9 | 18.8 | 8.0 | -0.7 | -1.8
CCOc1ccc(N(CC(=O)NCCSc2ccccn2)S(C)(=O)=O)cc1 | 3.2 | 1.5 | 0.6 | -1.3 | 9.5 | 3.8 | · | ·
COc1ccc(/C=C/C(=O)OCC(=O)NC2CCCCCCC2)cc1 | · | 9.3 | -10.5 | -6.3 | 12.4 | -0.6 | · | ·
CC(C)(C)C(=O)N(Cc1nc2ccccc2c(=O)[nH]1)Cc1cccs1 | 1.6 | 14.7* | -9.2 | 3.4 | 2.4 | -4.3 | -0.6 | -6.4
CSc1ccc(NC(=O)N2CCN(c3nc4ccccc4s3)CC2)cc1 | -2.2 | 17.5* | 1.4 | 0.7 | -1.9 | -1.3 | 0.5* | 0.6
O=C(COc1ccc(Br)cc1)NCCCNC(=O)c1cnccn1 | 0.6 | -4.5 | 1.9 | -2.6 | 18.4 | 6.0 | · | ·
CS(=O)(=O)N(CC(=O)NCCSCc1ccccc1)c1ccccc1Br | 0.1 | -7.5 | -1.9 | 13.2 | 9.7 | -3.2 | · | ·
COc1ccccc1NC(=S)NCc1ccc2c(c1)cc(C)n2C | -5.8 | -0.6 | -30.3 | 2.3 | 5.6 | 2.3 | · | ·
CCN(Cc1ccccc1)C(=O)c1cc(S(=O)(=O)N2CCOCC2)cn1C | 1.8 | -4.3 | -27.7 | -0.7 | 6.0 | 3.2 | · | ·
COc1cccc(OCc2ccc(Cn3nc(NC(=O)NCCc4ccc(OC)c(OC)c4)c4ccccc43)cc2)c1 | · | 0.8 | · | -5.7 | · | · | · | ·
CCn1c(C2CC(=O)N(Cc3ccccc3)C2)nc2ccccc21 (stereo not given) | 0.9 | 40.5* | 12.7 | 4.6 | 14.2 | 2.5 | -0.2 | -3.8
COCc1cc(C)nc(SCC(=O)Nc2nc(C)cs2)c1C#N | 1.0 | 8.5 | 15.0 | -9.3 | -4.0 | -0.9 | · | ·
COCCCNC(=O)c1csc([C@H]2C[C@H](O)[C@@H](CO)O2)n1 | · | 18.6* | · | -6.4 | · | · | -0.5 | -3.9
O=C(NCCOc1ccccc1)c1ccccc1Cl | -2.7 | -1.9 | -0.6 | -5.8 | 3.5 | -1.6 | · | ·
CC(=O)Cn1c(=O)oc2ccccc21 | -1.2 | 1.1 | 19.7 | -0.3 | -7.9 | -1.7 | · | ·
COc1cc(OC)c(NC(=O)c2cncn2-c2ccc(F)cc2)cc1Cl | -0.8 | 14.8* | 8.6 | -1.0 | -10.3 | -1.1 | -0.4 | 2.0
CC(=O)n1c(-c2ccccc2)c(CO)c2ccccc21 | 1.7 | -8.2 | 3.7 | -3.1 | 17.4 | -1.7 | · | ·
O=S(=O)(c1ccc(OCC(O)CN2CCN(c3ccccc3O)CC2)cc1)N1CCOCC1 (stereo not given) | 1.1 | 18.5* | 22.5 | -2.9 | 7.6 | 1.1 | -0.6 | 45.6*
COc1ccc(-c2noc(N3CCCC(C(=O)Nc4ccc(F)cc4F)C3)n2)cc1 (stereo not given) | -1.0 | 3.4 | -6.1 | -1.4 | -4.6 | -2.5 | · | ·
Cc1cc(C)c2c(N)c3ccccc3nc2n1 | -3.3 | 2.3 | 0.9 | -2.4 | -5.9 | 3.2 | · | ·
O=C(NC(c1ccc(-c2ccccc2)cc1)c1cnccn1)C1CCN(CCOc2ccc(F)cc2)CC1 (stereo not given) | · | -8.8 | · | -1.8 | · | · | · | ·
COc1ccc(-c2noc(CN(C(=O)c3ccc4c(c3)OCO4)C(C)C)n2)cc1OC | -1.8 | 15.9* | 3.6 | -2.9 | 5.8 | -1.2 | -0.6 | -2.8
CCN(CC)C(=O)c1ccc(-c2nnc(Nc3ccc(C(=O)NC)cc3)c3ccccc23)cc1 | -1.7 | 14.5* | -44.3 | -1.0 | -14.7 | -1.3 | -0.6 | -4.6
O=C(Nc1ccc(Cl)cc1)Nc1cccc(C(=O)O)c1 | 0.9 | 4.0 | 19.4 | 0.6 | 15.9 | 0.4 | · | ·
COc1ccc(C)c2sc(N(CCCN(C)C)C(=O)c3ccc4c(c3)OCCO4)nc12 | 3.2 | 20.9* | 1.9 | -2.2 | -21.3 | 4.9 | -0.6 | 5.3
Cc1ccccc1NC(=S)NCc1ccc2c(c1)cc(C)n2C | 1.8 | 19.9* | -7.5 | -5.2 | 7.5 | 0.3 | -0.6 | 0.6

Screening results from PubChem.
